According to PubChem BioAssay (Tox21):
Inconclusive results are not listed. Calls of active or inactive are those of the source. Unless noted, calls come from the whole dose curve; as a rule, active = well fitted curve in the direction sought with a large enough effect in the repeat runs; inconclusive = weak or mixed curves; inactive = no such curve, though single readings can be large; an effect the other way counts as inactive or inconclusive.

Assays:
[1] = qHTS assay to identify small molecule antagonists of the thyroid receptor (TR) signaling pathway - cell viability counter screen (AID 743064); note: nearly all actives have a fitted effect of over 50% in size; note: potency is the fitted concentration of half-maximal effect
Summary of the method: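 Fluorescence from CellTiter-Fluor, added after 23.5 h exposure at 37 °C, reported viability of GH3.TRE-Luc cells co-treated with compound and 1 nM T3. Measured in the same wells as the luciferase TR readout.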

[2] = qHTS assay to identify small molecule antagonists of the estrogen receptor alpha (ER-alpha) signaling pathway - cell viability counter screen (AID 743074; calls by dose curve; note: nearly all actives have a fitted effect of over 45% in size; note: potency is the fitted concentration of half-maximal effect)
[3] = molecular target: Estrogen receptor (Homo sapiens) (UniProt P03372); assay: qHTS assay to identify small molecule agonists of the estrogen receptor alpha (ER-alpha) signaling pathway (AID 743075; calls by dose curve)
[4] = molecular target: Estrogen receptor (Homo sapiens) (UniProt P03372); assay: qHTS assay to identify small molecule agonists of the estrogen receptor alpha (ER-alpha) signaling pathway using the BG1 cell line (AID 743079); note: nearly all actives have a fitted effect of over 20% in size; note: potency is the fitted concentration of half-maximal effect
[5] = qHTS assay to identify small molecule antagonists of the estrogen receptor alpha (ER-alpha) signaling pathway using the BG1 cell line - cell viability counter screen (AID 743081);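 note: compound given together with 17beta-estradiol as the ER stimulus; series mostly up to about 70 µM; nearly all actives have a fitted effect of over 45% in size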
[6] = qHTS assay to identify aromatase inhibitors - cell viability counter screen (AID 743084);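 note: cells stimulated with testosterone during compound exposure; nearly all actives have a fitted effect of over 55% in size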; note: potency is the fitted concentration of half-maximal effect
[7] = qHTS assay to identify small molecule that activate the aryl hydrocarbon receptor (AhR) signaling pathway - cell viability counter screen (AID 743086);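 note: HepG2 liver cells carrying the AhR DRE luciferase reporter; series mostly up to about 70 µM; nearly all actives have a fitted effect of over 45% in size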
Summary of the method: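 HepG2-AhR-luc (HG2L7.5c1) cells, 4000/well, were preincubated 5 h at 37C, exposed to compound in qHTS format for 24 hr at 37C, then given CellTiter-Fluor for 30 min; viability was read as fluorescence in the reporter wells.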

[8] = molecular target: Estrogen receptor (Homo sapiens) (UniProt P03372); assay: qHTS assay to identify small molecule antagonists of the estrogen receptor alpha (ER-alpha) signaling pathway (AID 743069; active = well fitted curve in the direction sought with a large enough effect in the signal ratio in the repeat runs, not every such curve was filed as active; the % refers to the signal ratio)
Summary of the method: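 Screening used a UAS-driven beta-lactamase reporter integrated into HEK293 cells expressing ER-alpha, stimulated with 17beta-estradiol alongside test compounds over 18 hr at 37C; signal came from LiveBLAzer B/G FRET fluorescence.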

[9] = qHTS assay to identify small molecule antagonists of the estrogen receptor alpha (ER-alpha) signaling pathway using the BG1 cell line (AID 743080; calls by dose curve;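 note: BG1 cells stimulated with 17beta-estradiol alongside compound; series mostly up to about 70 µM; nearly all actives have a fitted effect of over 25% in size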)
Summary of the method: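 Quantitative HTS on the Tox21 10K library: BG1 cells with endogenous ER-alpha and ERE-luciferase reporter, 17beta-estradiol stimulation, 21.5 h compound exposure, luminescence endpoint with parallel fluorescence cytotoxicity counter-read.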

Aromatase (Homo sapiens) = Aromatase (Homo sapiens) (UniProt P11511); assay: qHTS assay to identify aromatase inhibitors (AID 743083); note: nearly all actives have a fitted effect of over 55% in size; note: potency is the fitted concentration of half-maximal effect
[10] = molecular target: Peroxisome proliferator-activated receptor gamma (Homo sapiens) (UniProt P37231); assay: qHTS assay to identify small molecule agonists of the peroxisome proliferator-activated receptor gamma (PPARg) signaling pathway (AID 743094; active = well fitted activation curve with a large enough effect in the signal ratio in the repeat runs, not every such curve was filed as active; the % refers to the signal ratio)
Summary of the method: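 Reporter activation was scored by fluorescence of cleaved LiveBLAzer B/G substrate (1 h, room temperature) in PPARg-bla HEK293H cells previously treated 17 h at 37C with DMSO-dissolved compounds.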

[11] = qHTS assay to identify small molecule antagonists of the thyroid receptor (TR) signaling pathway (AID 743065); note: nearly all actives have a fitted effect of over 55% in size; note: potency is the fitted concentration of half-maximal effect
Summary of the method: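 GH3.TRE-Luc rat pituitary cells carrying two TR response elements driving luciferase were plated for 4 h, given compound plus 1 nM T3 (final), and incubated 23.5 h at 37 C. ONE-Glo luminescence measured reporter inhibition; CellTiter-Fluor fluorescence tracked cytotoxicity.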

[12] = test system: thyroid hormone receptor (rat, GH3 cells); assay: qHTS assay to identify small molecule agonists of the thyroid receptor (TR) signaling pathway (AID 743066; calls by dose curve)
[13] = molecular target: Aryl hydrocarbon receptor (Homo sapiens) (UniProt P35869); assay: qHTS assay to identify small molecule that activate the aryl hydrocarbon receptor (AhR) signaling pathway (AID 743085); note: nearly all actives have a fitted effect of over 15% in size; note: potency is the fitted concentration of half-maximal effect;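 for activation: HG2L7.5c1 human HepG2 liver cells with stably integrated DRE-driven firefly reporter; series mostly up to about 70 µM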
Summary of the method: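 Cell line HG2L7.5c1 (human hepatoma, 20× DRE-luc). Plated, 5 h 37C, compound/DMSO added, 24 h 37C. CellTiter-Fluor 30 min 37C → fluorescence; then ONE-Glo 30 min RT → luminescence.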

[14] = qHTS assay for small molecule agonists of the antioxidant response element (ARE) signaling pathway (AID 743202; active = well fitted activation curve with a large enough effect in the signal ratio in the repeat runs, not every such curve was filed as active; the % refers to the signal ratio; note: potency is the fitted concentration of half-maximal effect)
Summary of the method: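 Steps: seed ARE-bla HepG2 cells (2,000/well); incubate 5 h at 37 C; add compounds by pin tool; incubate 16 h at 37 C; add FRET substrate; read fluorescence after 2 h at RT.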

[15] = qHTS assay for small molecule agonists of the antioxidant response element (ARE) signaling pathway - cell viability counter screen (AID 743203; calls by dose curve; note: nearly all actives have a fitted effect of over 55% in size; note: potency is the fitted concentration of half-maximal effect)
Summary of the method: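 Viability counter screen: stably transfected ARE-bla HepG2 line, 16 hrs compound exposure at 37C/5% CO2, ATP-based CellTiter-Glo luminescence measured in the reporter wells.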

[16] = qHTS assay for small molecule activators of the heat shock response signaling pathway - cell viability counter screen (AID 743209); note: nearly all actives have a fitted effect of over 50% in size; note: potency is the fitted concentration of half-maximal effect
Summary of the method: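 Viability of HSE-bla HeLa cells is measured with CellTiter-Glo in the wells already used for the reporter read. Compound exposure lasts 5 h at 37 C, and luminescence is read after 30 min at room temperature.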

[17] = qHTS assay to identify small molecule antagonists of the peroxisome proliferator-activated receptor gamma (PPARg) signaling pathway - cell viability counter screen (AID 743194); note: nearly all actives have a fitted effect of over 55% in size; note: potency is the fitted concentration of half-maximal effect
Summary of the method: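 PPARg-UAS-bla HEK293H cells were plated, rested 5 h at 37 C, then treated with compounds plus rosiglitazone (50 nM final) for 17 h at 37 C; viability was then read by CellTiter-Glo luminescence after 30 min at room temperature.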

[18] = qHTS assay for small molecule activators of the heat shock response signaling pathway (AID 743210; active = well fitted activation curve with a large enough effect in the signal ratio in the repeat runs, with a control signal flat, not every such curve was filed as active; the % refers to the signal ratio;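 note: HeLa cells with beta-lactamase reporter driven by heat shock elements; series mostly up to about 63 µM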)
Summary of the method: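 Activation of heat shock element-controlled beta-lactamase expression is measured in HeLa cells by LiveBLAzer FRET fluorescence, with compound exposure lasting 5 h at 37 C and substrate loading 2.5 h at room temperature.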

Measured: Potency

Peroxisome proliferator-activated receptor gamma (Homo sapiens), sequence (P37231 whole entry, looked up): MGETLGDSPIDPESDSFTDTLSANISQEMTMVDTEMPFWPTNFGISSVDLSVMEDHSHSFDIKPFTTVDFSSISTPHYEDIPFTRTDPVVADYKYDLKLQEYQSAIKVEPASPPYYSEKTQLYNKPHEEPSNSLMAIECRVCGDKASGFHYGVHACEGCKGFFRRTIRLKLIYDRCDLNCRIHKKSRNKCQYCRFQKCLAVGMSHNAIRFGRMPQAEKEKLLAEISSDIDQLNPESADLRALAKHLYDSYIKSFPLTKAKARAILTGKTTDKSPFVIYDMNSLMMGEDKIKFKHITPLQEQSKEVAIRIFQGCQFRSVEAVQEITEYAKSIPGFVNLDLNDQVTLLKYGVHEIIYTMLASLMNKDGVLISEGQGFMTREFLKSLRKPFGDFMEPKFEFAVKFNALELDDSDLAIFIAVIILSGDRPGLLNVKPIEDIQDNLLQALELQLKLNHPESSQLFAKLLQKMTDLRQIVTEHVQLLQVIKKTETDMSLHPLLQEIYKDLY
Estrogen receptor (Homo sapiens), sequence (P03372 whole entry, looked up): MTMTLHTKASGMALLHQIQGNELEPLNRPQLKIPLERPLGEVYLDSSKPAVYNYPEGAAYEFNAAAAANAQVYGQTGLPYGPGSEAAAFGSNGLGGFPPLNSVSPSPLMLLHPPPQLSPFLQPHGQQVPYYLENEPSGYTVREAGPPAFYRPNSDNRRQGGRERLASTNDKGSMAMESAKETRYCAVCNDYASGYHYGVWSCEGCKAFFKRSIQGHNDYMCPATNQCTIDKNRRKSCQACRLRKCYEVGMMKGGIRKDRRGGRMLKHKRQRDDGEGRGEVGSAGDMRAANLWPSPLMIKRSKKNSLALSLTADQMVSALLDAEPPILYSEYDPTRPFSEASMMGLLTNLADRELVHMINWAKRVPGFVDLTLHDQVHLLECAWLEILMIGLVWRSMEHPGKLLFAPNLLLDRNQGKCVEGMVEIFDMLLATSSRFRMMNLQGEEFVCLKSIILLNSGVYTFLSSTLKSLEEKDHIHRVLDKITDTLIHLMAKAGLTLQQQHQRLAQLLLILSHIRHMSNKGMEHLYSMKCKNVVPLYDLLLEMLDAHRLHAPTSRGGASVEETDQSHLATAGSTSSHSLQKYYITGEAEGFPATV
Aromatase (Homo sapiens), sequence (P11511 whole entry, looked up): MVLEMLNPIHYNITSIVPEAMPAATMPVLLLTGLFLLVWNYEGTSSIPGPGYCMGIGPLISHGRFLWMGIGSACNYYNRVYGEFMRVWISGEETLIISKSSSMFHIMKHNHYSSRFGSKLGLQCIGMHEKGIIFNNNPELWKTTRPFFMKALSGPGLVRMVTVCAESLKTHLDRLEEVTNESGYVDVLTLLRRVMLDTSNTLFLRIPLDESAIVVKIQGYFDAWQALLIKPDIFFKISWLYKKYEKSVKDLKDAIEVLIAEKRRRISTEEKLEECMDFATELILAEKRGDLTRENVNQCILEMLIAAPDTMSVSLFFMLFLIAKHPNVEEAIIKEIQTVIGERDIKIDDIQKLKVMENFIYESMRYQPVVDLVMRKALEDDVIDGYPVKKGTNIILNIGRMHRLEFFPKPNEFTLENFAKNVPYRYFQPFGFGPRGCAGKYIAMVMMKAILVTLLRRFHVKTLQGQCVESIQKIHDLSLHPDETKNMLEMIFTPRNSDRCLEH
Aryl hydrocarbon receptor (Homo sapiens), sequence (P35869 whole entry, looked up): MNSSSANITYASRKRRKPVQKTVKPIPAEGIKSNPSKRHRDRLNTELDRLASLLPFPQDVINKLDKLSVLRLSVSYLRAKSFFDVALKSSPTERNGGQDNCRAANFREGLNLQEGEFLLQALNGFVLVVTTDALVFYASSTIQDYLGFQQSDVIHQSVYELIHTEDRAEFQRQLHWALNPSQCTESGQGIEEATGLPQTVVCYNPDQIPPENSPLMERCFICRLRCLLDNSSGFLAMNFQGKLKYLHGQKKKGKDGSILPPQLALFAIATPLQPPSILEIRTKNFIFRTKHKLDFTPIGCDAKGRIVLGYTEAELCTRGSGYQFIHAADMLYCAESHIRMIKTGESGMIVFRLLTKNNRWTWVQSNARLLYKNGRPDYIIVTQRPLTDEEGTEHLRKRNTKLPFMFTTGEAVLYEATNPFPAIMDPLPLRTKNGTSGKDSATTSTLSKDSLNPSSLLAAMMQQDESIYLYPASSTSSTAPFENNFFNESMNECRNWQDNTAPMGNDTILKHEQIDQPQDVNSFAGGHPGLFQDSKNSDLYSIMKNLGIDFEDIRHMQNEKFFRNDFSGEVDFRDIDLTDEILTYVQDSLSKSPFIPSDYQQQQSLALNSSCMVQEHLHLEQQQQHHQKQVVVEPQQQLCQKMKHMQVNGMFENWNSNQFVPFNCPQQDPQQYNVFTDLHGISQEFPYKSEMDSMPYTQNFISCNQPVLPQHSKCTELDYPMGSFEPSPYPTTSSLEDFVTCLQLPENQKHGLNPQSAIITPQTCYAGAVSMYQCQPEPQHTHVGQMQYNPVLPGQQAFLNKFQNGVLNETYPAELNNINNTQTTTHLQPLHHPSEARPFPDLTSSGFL

CCCCC/C=C\C=C\C(=O)OCC
active: [1] 31.9 µM | [6] 56.8 µM
inactive: [2] | [3] | [4] | [5] | [7]

CCC(O)c1ccccc1 (stereo unspecified)
inactive: [1] | [8] | [3] | [4] | [9] | [5] | Aromatase (Homo sapiens) | [6] | [7] | [10]

Cc1cc(N)c2ccccc2[n+]1CCCCCCCCCC[n+]1c(C)cc(N)c2ccccc21
active: [11] 11.4 µM | [2] 8.11 µM
inactive: [12] | [3] | [13] | [7] | [10]

S=C1NC=NC2N=CNC12 (stereo unspecified)
active: [2] 11 µM | [14] 4.86 µM | [15] 8.63 µM
inactive: [1] | [12] | [5] | Aromatase (Homo sapiens) | [6] | [7] | [16]

CN1CCN(CCCN2c3ccccc3Sc3ccc(C(F)(F)F)cc32)CC1
inactive: [12] | [5] | [13]
active: [1] 10.6 µM | Aromatase (Homo sapiens) 26.6 µM | [6] 29.8 µM | [17] 29.8 µM | [15] 15 µM | [16] 29.8 µM

CNC(=O)C[C@@H](N)C(=O)N[C@@H](C(=O)N[C@@H]1C(=O)N2[C@@H]1SC(C)(C)[C@@H]2C(=O)O)c1ccc(O)cc1
not listed: [11] | [12] | [14] | [15] | [16] | [17] | [18]
inactive: all other assays above

CCCCCCCCCCCCCCCCCCNC(=O)OC1CCN(C(=O)OC[C@H](COC(=O)N(Cc2cccc[n+]2CC)C(=O)c2ccccc2OC)OC)CC1
inactive: [3]
active: [1] 15 µM | [2] 23.9 µM | Aromatase (Homo sapiens) 21.1 µM | [6] 29.8 µM | [15] 26.6 µM | [16] 23.7 µM

O=C(O)c1cc(O)c2c(c1)[C@H]([C@H]1c3cc(C(=O)O)cc(O)c3C(=O)c3c(O[C@@H]4O[C@H](CO)[C@@H](O)[C@H](O)[C@H]4O)cccc31)c1cccc(O[C@@H]3O[C@H](CO)[C@@H](O)[C@H](O)[C@H]3O)c1C2=O
inactive: [11] | [12] | [2] | [5] | Aromatase (Homo sapiens) | [6] | [13] | [7] | [10]

CN1CC[C@H](c2c(O)cc(O)c3c(=O)cc(-c4ccccc4Cl)oc23)[C@H](O)C1
active: [1] 0.211 µM | Aromatase (Homo sapiens) 0.211 µM
inactive: [17] | [15] | [18]

C[S+](CC[C@H](N)C(=O)O)C[C@H]1O[C@@H](n2cnc3c(N)ncnc32)[C@H](O)[C@@H]1O (stereo partly specified)
inactive: [1] | [12] | [2] | [5] | Aromatase (Homo sapiens) | [6] | [7] | [10]

FC(F)(F)C(F)(F)C(F)(F)C(F)(F)C(F)(F)F
not listed: [1] | [5] | [14] | [15] | [16] | [17] | [18]
inactive: all other assays above

CN=C(N)NCCC[C@H](N)C(=O)O
inactive: [1] | [2] | [5] | Aromatase (Homo sapiens) | [6] | [13] | [7]

CC(C)OC(=O)Nc1ccc2nc(-c3cscn3)[nH]c2c1
inactive: [12] | [2] | [3] | Aromatase (Homo sapiens) | [6] | [7] | [10]
active: [11] 3.76 µM | [4] 2.11 µM | [13] 6.68 µM

CC(C)(S)C(=O)N[C@@H](CS)C(=O)O
inactive: [1] | [2] | [5] | Aromatase (Homo sapiens) | [6] | [13] | [7] | [10]
